Laboratory results taken from the supplement of paper PMC11732987, “Enantioselective OTUD7B fragment discovery through chemoproteomics screening and high-throughput optimisation” (Communications Chemistry, 2025).

Legend:
Assay in all cases: log2 ratio of Biotin-Ahx-Ub-VS probe labelling (fragment/DMSO); higher = less target engagement (more negative = stronger competition), active = hit call of the paper (q ≤ 0.05, log2 ratio ≤ -1)
Conditions in all cases: compound concentration: 200 uM; treatment time: 3 h
USP34 = USP34 (UniProt Q70CQ2)
Chain of USP34 (Q70CQ2 whole entry, the tested form may be a part): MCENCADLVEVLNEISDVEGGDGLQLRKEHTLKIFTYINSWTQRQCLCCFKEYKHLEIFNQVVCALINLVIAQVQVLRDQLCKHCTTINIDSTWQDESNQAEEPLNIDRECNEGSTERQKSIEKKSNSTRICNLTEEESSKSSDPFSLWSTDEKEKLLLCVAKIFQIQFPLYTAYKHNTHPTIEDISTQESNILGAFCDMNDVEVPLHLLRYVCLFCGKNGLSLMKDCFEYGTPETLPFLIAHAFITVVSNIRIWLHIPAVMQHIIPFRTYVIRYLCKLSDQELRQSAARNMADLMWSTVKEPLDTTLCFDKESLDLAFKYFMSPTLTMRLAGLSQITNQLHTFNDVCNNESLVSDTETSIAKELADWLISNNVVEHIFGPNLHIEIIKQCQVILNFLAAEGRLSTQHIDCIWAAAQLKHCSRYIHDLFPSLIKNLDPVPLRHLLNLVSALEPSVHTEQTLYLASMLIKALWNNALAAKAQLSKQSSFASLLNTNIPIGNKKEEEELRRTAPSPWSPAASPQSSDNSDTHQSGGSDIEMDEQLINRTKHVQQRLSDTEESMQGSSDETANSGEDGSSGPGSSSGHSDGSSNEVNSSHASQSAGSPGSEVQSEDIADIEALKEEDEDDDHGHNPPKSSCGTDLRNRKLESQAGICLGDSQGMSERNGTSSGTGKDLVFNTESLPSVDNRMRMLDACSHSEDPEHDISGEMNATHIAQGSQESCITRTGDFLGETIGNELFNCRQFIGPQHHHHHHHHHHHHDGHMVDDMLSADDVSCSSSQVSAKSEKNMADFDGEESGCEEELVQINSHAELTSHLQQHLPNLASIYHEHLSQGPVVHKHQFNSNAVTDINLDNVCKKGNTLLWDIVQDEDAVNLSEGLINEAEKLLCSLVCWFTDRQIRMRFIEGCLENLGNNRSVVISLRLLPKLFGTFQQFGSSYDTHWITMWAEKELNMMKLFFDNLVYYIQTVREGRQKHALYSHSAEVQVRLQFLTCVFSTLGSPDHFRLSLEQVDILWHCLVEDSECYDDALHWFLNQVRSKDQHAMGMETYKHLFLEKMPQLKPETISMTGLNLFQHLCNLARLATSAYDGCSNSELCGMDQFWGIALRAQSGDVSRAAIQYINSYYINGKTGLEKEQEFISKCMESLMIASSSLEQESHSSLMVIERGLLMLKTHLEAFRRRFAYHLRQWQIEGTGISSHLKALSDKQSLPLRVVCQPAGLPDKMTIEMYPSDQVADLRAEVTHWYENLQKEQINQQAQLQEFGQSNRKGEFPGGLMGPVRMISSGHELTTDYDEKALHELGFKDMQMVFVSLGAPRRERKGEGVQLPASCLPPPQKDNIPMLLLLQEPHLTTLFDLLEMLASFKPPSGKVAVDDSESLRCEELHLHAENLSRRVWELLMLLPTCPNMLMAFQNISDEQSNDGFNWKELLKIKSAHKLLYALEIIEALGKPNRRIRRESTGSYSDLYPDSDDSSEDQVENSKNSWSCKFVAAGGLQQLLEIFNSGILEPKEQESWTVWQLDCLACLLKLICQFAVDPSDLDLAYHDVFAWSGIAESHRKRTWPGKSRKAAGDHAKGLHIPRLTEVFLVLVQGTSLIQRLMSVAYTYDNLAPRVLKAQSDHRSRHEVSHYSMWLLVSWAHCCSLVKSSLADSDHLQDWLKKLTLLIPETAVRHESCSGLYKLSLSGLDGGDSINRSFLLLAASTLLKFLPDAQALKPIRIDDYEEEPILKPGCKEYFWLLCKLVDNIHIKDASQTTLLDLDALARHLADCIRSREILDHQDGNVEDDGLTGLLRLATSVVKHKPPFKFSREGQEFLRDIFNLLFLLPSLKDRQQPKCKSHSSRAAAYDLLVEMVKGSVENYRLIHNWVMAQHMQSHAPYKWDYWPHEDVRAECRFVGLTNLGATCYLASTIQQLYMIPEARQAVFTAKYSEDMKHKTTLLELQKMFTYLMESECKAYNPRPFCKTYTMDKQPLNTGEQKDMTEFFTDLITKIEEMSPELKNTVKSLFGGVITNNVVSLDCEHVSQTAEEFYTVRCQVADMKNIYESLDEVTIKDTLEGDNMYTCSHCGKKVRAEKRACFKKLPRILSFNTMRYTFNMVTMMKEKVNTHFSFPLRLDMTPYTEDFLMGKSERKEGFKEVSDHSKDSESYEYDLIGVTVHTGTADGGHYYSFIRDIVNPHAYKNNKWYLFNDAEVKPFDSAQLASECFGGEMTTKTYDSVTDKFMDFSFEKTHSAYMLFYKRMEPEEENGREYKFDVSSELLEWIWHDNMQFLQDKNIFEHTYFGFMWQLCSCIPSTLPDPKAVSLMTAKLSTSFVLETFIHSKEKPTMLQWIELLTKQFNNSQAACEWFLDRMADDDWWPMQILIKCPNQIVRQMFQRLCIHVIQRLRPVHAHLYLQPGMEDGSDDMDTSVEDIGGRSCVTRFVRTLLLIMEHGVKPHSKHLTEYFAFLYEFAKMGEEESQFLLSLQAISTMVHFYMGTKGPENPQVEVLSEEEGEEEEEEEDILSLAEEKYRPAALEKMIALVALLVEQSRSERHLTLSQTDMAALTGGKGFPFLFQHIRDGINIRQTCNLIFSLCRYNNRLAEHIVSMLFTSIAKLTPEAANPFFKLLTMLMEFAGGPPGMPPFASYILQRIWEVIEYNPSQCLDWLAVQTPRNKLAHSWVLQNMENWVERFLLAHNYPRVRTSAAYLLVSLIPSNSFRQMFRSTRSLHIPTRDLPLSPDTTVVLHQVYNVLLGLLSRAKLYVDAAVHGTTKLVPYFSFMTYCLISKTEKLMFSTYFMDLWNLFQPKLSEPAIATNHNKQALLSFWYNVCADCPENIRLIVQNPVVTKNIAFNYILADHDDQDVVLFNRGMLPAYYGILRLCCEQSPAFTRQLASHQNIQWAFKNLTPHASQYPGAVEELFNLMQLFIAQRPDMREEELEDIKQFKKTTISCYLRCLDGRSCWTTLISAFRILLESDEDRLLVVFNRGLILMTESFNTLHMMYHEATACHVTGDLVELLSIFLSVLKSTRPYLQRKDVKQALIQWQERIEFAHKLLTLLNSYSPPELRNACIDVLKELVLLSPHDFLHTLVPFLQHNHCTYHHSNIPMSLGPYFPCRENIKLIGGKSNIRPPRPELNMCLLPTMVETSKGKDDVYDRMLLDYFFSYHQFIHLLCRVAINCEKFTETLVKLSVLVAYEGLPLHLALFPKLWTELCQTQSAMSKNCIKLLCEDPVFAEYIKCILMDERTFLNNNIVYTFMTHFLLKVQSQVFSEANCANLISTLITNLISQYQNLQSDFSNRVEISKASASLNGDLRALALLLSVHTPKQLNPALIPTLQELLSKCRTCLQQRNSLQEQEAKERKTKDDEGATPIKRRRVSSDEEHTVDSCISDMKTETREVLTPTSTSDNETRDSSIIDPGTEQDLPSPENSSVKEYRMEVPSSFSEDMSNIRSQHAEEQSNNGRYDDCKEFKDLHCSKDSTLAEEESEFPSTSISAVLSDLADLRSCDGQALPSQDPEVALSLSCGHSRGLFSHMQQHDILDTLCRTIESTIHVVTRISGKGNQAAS
Method in brief: (§1)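 Fragment (200 µM) or vehicle was incubated for 3 h with triplicate HEK293T lysate samples of 495 µg, which were then treated with Biotin-Ahx-Ub-VS at 0.5 µM final for 1 h. Labelled DUBs were enriched on NeutrAvidin, digested with LysC and trypsin, and analysed by diaPASEF LC-MS/MS. Values are average log2 fragment/vehicle ratios from an unpaired t-test on global-median-normalised Spectronaut label-free quantities, using proteins with ≥2 unique peptides.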

USP36 = molecular target: T1, USP36 (UniProt Q9P275)
T1 sequence (whole entry): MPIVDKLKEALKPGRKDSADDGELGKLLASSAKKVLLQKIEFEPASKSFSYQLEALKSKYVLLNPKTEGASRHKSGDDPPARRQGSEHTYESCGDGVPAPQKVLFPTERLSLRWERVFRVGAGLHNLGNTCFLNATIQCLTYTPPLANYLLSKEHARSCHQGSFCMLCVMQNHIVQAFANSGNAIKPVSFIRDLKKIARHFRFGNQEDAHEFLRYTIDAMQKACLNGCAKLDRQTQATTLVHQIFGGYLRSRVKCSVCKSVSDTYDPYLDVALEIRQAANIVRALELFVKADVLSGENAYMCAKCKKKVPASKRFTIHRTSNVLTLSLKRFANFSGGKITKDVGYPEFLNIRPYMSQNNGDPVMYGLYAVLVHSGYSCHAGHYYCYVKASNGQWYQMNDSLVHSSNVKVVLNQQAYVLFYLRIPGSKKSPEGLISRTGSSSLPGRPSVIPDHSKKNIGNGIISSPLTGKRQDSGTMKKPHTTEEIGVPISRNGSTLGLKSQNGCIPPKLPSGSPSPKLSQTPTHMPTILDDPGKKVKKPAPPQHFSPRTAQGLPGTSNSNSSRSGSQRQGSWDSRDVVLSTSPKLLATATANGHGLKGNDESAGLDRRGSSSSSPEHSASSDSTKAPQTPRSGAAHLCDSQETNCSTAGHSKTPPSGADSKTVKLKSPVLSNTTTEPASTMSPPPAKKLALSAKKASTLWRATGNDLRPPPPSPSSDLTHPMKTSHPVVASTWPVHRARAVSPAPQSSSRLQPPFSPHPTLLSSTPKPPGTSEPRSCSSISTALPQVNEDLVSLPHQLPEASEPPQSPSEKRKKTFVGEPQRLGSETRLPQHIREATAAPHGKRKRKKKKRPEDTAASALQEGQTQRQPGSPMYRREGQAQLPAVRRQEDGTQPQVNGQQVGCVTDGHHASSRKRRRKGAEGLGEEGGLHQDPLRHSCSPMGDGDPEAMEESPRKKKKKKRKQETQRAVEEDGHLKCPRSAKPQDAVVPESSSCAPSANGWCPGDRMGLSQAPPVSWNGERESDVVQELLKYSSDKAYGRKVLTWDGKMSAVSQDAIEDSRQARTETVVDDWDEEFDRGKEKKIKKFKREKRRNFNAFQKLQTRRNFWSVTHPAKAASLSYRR
Method in brief: as §1

USP38 = molecular target: T2, USP38 (UniProt Q8NB14)
T2 sequence (whole entry): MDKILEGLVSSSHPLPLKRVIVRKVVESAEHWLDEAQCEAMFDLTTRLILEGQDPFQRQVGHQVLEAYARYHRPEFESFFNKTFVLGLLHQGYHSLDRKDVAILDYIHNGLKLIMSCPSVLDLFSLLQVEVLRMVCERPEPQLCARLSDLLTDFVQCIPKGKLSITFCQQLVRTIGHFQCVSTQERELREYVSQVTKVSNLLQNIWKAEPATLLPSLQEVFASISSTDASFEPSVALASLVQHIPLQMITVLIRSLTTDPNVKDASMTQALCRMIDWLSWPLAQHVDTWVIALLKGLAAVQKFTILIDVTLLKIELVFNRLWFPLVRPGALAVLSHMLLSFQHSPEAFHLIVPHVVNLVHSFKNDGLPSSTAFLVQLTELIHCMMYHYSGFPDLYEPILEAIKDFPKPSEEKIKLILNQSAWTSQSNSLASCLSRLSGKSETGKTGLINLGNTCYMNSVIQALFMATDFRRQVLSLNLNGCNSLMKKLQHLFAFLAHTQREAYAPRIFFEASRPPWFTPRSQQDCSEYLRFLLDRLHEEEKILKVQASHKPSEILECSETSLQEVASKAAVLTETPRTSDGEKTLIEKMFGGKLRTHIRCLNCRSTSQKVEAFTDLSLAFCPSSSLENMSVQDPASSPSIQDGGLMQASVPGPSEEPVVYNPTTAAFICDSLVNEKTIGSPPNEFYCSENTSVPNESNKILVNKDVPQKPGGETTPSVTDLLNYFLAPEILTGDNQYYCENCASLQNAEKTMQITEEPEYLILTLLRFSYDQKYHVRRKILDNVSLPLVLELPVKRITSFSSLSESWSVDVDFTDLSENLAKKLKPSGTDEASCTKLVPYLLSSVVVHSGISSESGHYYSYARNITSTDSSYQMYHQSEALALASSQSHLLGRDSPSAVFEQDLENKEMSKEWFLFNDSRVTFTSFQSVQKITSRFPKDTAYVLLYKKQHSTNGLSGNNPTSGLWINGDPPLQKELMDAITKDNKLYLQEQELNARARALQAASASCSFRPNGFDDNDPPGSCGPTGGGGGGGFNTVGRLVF
Method in brief: as §1

USP39 = molecular target: T3, USP39 (UniProt Q53GS9)
T3 sequence (whole entry): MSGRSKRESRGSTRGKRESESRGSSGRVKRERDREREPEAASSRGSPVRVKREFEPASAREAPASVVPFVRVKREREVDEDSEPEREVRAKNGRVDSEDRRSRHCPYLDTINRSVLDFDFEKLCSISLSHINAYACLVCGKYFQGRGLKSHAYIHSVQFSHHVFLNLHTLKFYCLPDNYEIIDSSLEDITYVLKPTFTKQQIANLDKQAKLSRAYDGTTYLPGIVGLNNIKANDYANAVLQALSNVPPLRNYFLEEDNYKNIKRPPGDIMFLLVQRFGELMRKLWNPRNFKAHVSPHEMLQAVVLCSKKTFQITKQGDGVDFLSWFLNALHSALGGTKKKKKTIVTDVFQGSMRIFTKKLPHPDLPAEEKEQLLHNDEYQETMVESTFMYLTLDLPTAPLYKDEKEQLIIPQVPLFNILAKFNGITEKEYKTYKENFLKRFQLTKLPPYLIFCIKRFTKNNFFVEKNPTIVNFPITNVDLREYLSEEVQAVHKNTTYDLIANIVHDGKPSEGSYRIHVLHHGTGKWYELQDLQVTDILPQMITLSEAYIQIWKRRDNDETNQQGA
Method in brief: as §1

USP4 = molecular target: T4, USP4 (UniProt Q13107)
T4 sequence (whole entry): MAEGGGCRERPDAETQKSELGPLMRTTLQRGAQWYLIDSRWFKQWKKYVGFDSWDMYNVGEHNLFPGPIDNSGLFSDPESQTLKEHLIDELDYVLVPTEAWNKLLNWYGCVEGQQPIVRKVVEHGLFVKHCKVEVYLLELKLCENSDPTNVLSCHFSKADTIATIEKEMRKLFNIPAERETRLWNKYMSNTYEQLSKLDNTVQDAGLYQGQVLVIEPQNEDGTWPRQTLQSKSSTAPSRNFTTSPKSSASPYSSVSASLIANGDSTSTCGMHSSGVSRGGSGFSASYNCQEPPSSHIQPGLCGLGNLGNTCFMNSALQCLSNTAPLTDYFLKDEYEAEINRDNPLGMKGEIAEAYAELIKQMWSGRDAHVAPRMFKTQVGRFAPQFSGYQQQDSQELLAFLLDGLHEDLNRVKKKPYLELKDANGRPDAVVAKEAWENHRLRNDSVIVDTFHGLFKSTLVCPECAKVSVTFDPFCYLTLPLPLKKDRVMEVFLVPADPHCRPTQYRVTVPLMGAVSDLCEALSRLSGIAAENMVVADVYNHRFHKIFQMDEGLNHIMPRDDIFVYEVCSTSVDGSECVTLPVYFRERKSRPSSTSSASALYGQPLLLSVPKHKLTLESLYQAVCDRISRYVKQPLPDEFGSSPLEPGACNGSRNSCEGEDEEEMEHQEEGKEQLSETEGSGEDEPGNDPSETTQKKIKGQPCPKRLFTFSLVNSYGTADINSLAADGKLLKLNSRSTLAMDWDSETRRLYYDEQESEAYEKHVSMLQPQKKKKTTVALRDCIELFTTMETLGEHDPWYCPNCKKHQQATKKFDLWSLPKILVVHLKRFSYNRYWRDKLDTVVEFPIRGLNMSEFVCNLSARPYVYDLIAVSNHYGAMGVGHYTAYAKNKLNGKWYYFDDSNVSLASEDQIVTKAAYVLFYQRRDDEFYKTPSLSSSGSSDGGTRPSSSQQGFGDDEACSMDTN
Method in brief: as §1

Measured: log2 ratio of Biotin-Ahx-Ub-VS probe labelling

Cc1ccc(-c2nnc(C)[nH]2)c(NC(=O)CCl)c1
inactive: USP34 0.0375 | USP36 -0.152 | USP38 0.151 | USP39 0.182 | USP4 0.0297
